Sfp PPTase inh: inhibitors of Bacillus subtilis Sfp phosphopantetheinyl transferase; Potency, µM, without a hit: largest response in the series, negative = inhibition, usual class: inhibitors; Q9F4F7; 310,000 compounds, 3.5% hits; Biochemical Sfp PPTase activity, qHTS;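 note: the enzyme is Sfp with the accession as filed and its product quenches rhodamine fluorescence; 0% = enzyme reaction without inhibitor and -100% = no enzyme wells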
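Compounds were incubated with enzyme (final 15 nM) for 15 min at room temperature before substrate addition started the reaction. Fluorescence at 525 nm excitation, 598 nm emission was recorded immediately and after 30 minutes.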
BAZ2B inh: BAZ2B (human) inhibition. Q9UIF8. AlphaScreen BAZ2B-H3K14Ac peptide displacement. Potency, µM (doses to about 114 µM), inactives show at the highest dose activity change, negative = inhibition, most hits filed as inhibitors. 360,000 compounds, 4.4% hits. AID 504333; note: % is set by controls: 0 for no effect and ±100 for the full control effect; nearly all actives have a fitted effect of over 60% in size
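AlphaScreen displacement: compounds (up to 110uM) incubated 30 min at room temperature with a preformed 50 nM BAZ2B/50 nM biotinylated H3K14Ac peptide complex in PBS pH 7.4 with Tween-20. Donor and acceptor beads at 10 ug/mL final added, 20 min light-protected before reading.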
G9a block: inhibitors of human histone lysine methyltransferase G9a; AID 504332; Q96KQ7; Potency, µM (titrated, usually from 102 µM), for inactives: at the top dose activity, negative = inhibition, actives largely listed as inhibitors; 350,000 compounds, 8.8% hits; G9a H3K9 monomethylation, AlphaScreen, 2 h; note: % is set by controls: 0 for no effect and ±100 for the full control effect; nearly all actives have a fitted effect of over 75% in size
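Readings reflect AlphaScreen signal from monomethyl-H3K9 antibody detection. HMT at 20 nM; substrate b-H3K9 500 nM; cofactor SAM 20 uM; 2 h RT reaction; compounds tested as titrations in qHTS with 15 min preincubation.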
HP1b binding inh: HP1-beta chromodomain-methylated histone interaction inhibition. 390,000 compounds, 0.56% hits. Potency, µM (doses to about 114 µM), without a hit: at the top dose activity change, negative = inhibition, hits mostly inhibitors. P83916. AlphaScreen HP1-beta / biotin-H3K9me3 peptide binding; note: nearly all actives have a fitted effect of over 70% in size
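HP1-beta protein (50 nM final) preincubated 30 min at room temperature with biotinylated H3(1-18)K9me3 peptide (50 nM) in PBS pH 7.4, 0.01% Tween-20, then compound added for 30 min. AlphaScreen streptavidin donor/nickel chelate acceptor beads (10 ug/mL final), 30 min dark, luminescence read.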
JMJD2A Tudor inh: JMJD2A Tudor domain (human) inhibition; O75164; AID 504339; AlphaScreen JMJD2A-Tudor / H3K4me3 peptide binding; 390,000 compounds, 4.4% hits; Potency, µM (doses to about 114 µM), for inactives: at the highest dose activity change, negative = inhibition, actives largely listed as inhibitors; note: % is set by controls: 0 for no effect and ±100 for the full control effect; nearly all actives have a fitted effect of over 50% in size
Starred values were filed as active, the others as inactive; ? = inconclusive; nt = no result given; [ ] = remark or other dose. Hits are enriched below; roughly 12% of the tested compounds scored in any of these assays. Calls come from the whole dose curve; as a rule, active = well fitted curve in the direction sought with a large enough effect; inconclusive = small, poorly fitted or top-dose-only effect, or another doubt; inactive = no such curve, though single readings can be large; an effect the other way counts as inactive or inconclusive. Potency is the fitted concentration of half-maximal effect.

SMILES | Sfp PPTase inh | BAZ2B inh | G9a block | HP1b binding inh | JMJD2A Tudor inh
CN(C)c1ccc(-c2n[nH]c(=S)n2-c2ccccc2)cc1 | -1.3% | -13.7% | 1.78µM* | -13.5% | 7.94µM*
CN(CCOCCOc1ccc2ccccc2c1)Cc1ccccc1 | 1.4% | -15.3% | 3.5%[59 µM] | 73.7% | -17.5%
NC(=O)N/N=C/c1c(F)cccc1F | -11.6% | -7.8% | -0.8%[59 µM] | 24.4% | -16.8%
CCc1n[nH]c(=S)n1/N=C/c1ccc(NC(C)=O)cc1 | -12.9% | ? | 8.91µM* | -23.7% | 5.01µM*
O=S(=O)(Nc1ncnc2sc3c(c12)CCC3)c1cc(F)ccc1F | 7.8% | -8.4% | nt | 41.2% | 3.7%
BrC(=C\c1ccccc1)/C=N/N1CCN(Cc2ccccc2)CC1 | 1.9% | ? | 44.7µM* | ? | ?
Cc1ccc(S(=O)(=O)/N=C2/C=C(Sc3ncn[nH]3)C(=O)c3ccccc32)cc1 | 3.16µM* | 44.7µM* | 0.562µM* | 8.91µM* | 2.82µM*
O=C(CO/N=C/c1cccc([N+](=O)[O-])c1)Nc1ccc2ccccc2c1 | ? | ? | 0.891µM* | 5.7% | -25.7%
CC1CN(C(=O)c2cc3cc([N+](=O)[O-])ccc3s2)CC(C)O1 (centres undefined) | 19.2% | -13.9% | 4.1% | 13.9% | -14.7%
CN(C)c1cc(Nc2ccc(O)cc2)c([N+](=O)[O-])c2nonc12 | 4.6% | -18.2% | -2.2% | -2.9% | 5.1%[11.4 µM]
O=C1/C(=C/N(C(=O)c2ccco2)c2ccc(Br)cc2)Sc2ccccc21 | -3.8% | ? | 44.7µM* | ? | 56.2µM*
Cc1nc(/C=[N+](\[O-])C(C)(C)/C=N/O)n(O)c1C | -20.8% | 50.1µM* | ? | 24.0% | 7.94µM*
COc1ccc(Cl)cc1/C=C1/C(=O)ON=C1C | 50.1µM* | -27.3% | ? | 13.1% | -28.8%
CCOc1ccccc1CN1CCN(CCCn2cccn2)CC1CCO (centres undefined) | 14.4% | -14.9% | -6.1% | 46.5% | 1.3%
O=C(c1cnn2c(C(F)(F)F)cc(-c3ccco3)nc12)N1CCCCCC1 | 1.6% | 4.3% | ? | 39.0% | 11.2%
COC(=O)C1=C(C)N(C)C(=O)NC1c1cccc2ccccc12 (centres undefined) | 16.8% | -2.1% | 9.7% | 16.5% | -22.1%
CC(C)C(NC(=O)/C(=C/c1ccco1)NC(=O)c1ccc(Br)o1)C(=O)O (centres undefined) | ? | ? | 22.4µM* | 27.5% | ?
CCOC(=O)N1CCN(C(=O)CCCN2C(=O)CSc3nc(C)cc(C)c32)CC1 | -0.4% | 43.1% | -6.1%[2.33 µM] | 18.7% | 0.7%
COc1ccc(N2CCN(CCCNC(=O)C(=O)c3c(C)n(C)c4ccccc34)CC2)cc1 | 7.4% | 35.5µM* | 39.8µM* | 26.2% | ?
Cc1cccnc1NC(=O)c1csnn1 | 24.2% | -4.4% | ? | 30.1% | -7.2%
O=c1c2cc(F)ccc2sn1-c1ccccc1 | nt | 10µM* | 0.0%[0.501 µM] | 0.5% | 8.91µM*
Cn1cccc1Cc1nnc(SCC(N)=O)n1-c1ccc(F)cc1 | -29.5% | -6.0% | 89.1µM* | 40.6% | -13.4%
COc1cc(OC)c(OC)cc1CN1CCN(Cc2cccc(F)c2)CC1 | 9.9% | -31.1% | ? | -14.9% | 56.2µM*
CCn1cc(C(=O)NC2CCCc3c2cnn3-c2cccc(C)c2C)cn1 (centres undefined) | 7.8% | 1.4% | nt | nt | nt
COc1ccccc1Nc1c2c(nc3ccc(NC(=O)c4ccc(OC)c(OC)c4)cc13)CCCC2 | nt | ? | 14.1µM* | -16.6% | ?
SMILES | Sfp PPTase inh | BAZ2B inh | G9a block | HP1b binding inh | JMJD2A Tudor inh
Oc1ccc2ccccc2c1Br | 15.3% | -0.4% | ? | 6.1% | -22.1%
O=C(Nc1ccccn1)Nc1cccs1 | 50.1µM* | ? | 56.2µM* | 16.5% | -18.2%
COc1cccc(CN2CCN(Cc3ccc(OC)c(OC)c3)CC2CCO)c1 (centres undefined) | 7.1% | 5.5% | nt | 27.5% | -4.5%
Cc1cccc(NC(=O)c2cccc(C(=O)Nc3cccc(C)n3)c2)n1 | 6.0% | -28.0% | ? | 25.8% | -16.8%
COCCSc1ccccc1C(=O)Nc1ccc(Cl)cc1 | ? | ? | 7.08µM* | 19.6% | ?
COc1ccc(N2CCN(c3ncnc4c3nnn4C)CC2)cc1 | nt | -22.2% | ? | 25.1% | -30.8%
CC(C)c1ccc(S(=O)(=O)/N=C2/C=C(Sc3ncn[nH]3)C(=O)c3ccccc32)cc1 | 2µM* | 44.7µM* | 1.58µM* | 17.8µM* | 7.08µM*
Fc1ccc(CN2CCc3nc(N4CCN(c5ccccc5F)CC4)ncc3C2)c(F)c1 | nt | -8.8% | 7.9%[59 µM] | 12.7% | -9.3%
O=C(OC1Cc2c(O)cc(O)cc2OC1c1cc(O)c(O)c(O)c1-c1c(C2Oc3cc(O)cc(O)c3CC2OC(=O)c2cc(O)c(O)c(O)c2)cc(O)c(O)c1O)c1cc(O)c(O)c(O)c1 (centres undefined) | 44.7µM* | nt | nt | nt | nt
CCCN1CCc2nc(N3CCN(c4ncccn4)CC3)ncc2C1 | nt | 50.1µM* | 31.6µM* | 26.1% | 89.1µM*
N#C/C(=C\c1ccccc1[N+](=O)[O-])c1nc(C2CC2)cs1 | -11.7% | 28.2µM* | 20µM* | ? | 31.6µM*
CN(C(=S)NC(=O)C12CC3CC(CC(C3)C1)C2)c1ccc(O)cc1 | nt | nt | nt | 10µM* | 50.1µM*
Cc1cccc(N(C)S(=O)(=O)c2ccc3[nH]c(=O)c(=O)[nH]c3c2)c1 | 4.3% | -6.6% | 2.7%[12.7 µM] | 34.5% | -1.9%
CCC(=O)Nc1ccc(CC)cc1-c1nc2ccccc2n(CC(=O)c2ccc(OC)cc2)c1=O | nt | -15.5% | -21.6%[59 µM] | 7.0% | -19.9%
CCOc1ccc(-n2c(C)nc(O)c2N=Nc2ccccc2)cc1 | -3.2% | ? | 1.41µM* | -7.1% | ?
CC1C=CCC2C(=O)N(c3cccc(C(=O)NCc4ccccc4)c3)C(=O)C12 (centres undefined) | -27.3% | -23.6% | 28.2µM* | 20.0% | -28.4%
O=C(/C=C\c1ccc(-c2cccc([N+](=O)[O-])c2)o1)N1CCOCC1 | 20µM* | ? | 31.6µM* | 2.9% | -31.2%
O=C(Nc1nc2ccc(F)cc2s1)c1nc(S(=O)(=O)Cc2ccccc2F)ncc1Cl | nt | -11.4% | 33.1%[59 µM] | 93.8% | -26.1%
CN1CCN(CC(=O)c2cc(C(C)(C)C)c(O)c(C(C)(C)C)c2)CC1 | 5.4% | -30.8% | 31.6µM* | 41.5% | ?
Cc1ccc(NC(=O)CSc2nc(-c3ccc(C(C)(C)C)cc3)nc3cc(=O)[nH]n23)cc1C | nt | -3.5% | 17.7%[59 µM] | 25.1% | -1.3%
COCCCNC(=O)c1ccc2c(=O)n(C3CCCC3)c(=S)[nH]c2c1 | 0.6% | -8.6% | 5.6%[59 µM] | 36.7% | -3.6%
S=c1[nH]nc(CNc2ccc(Cl)cc2)n1Cc1ccccc1 | 6.8% | -34.1% | ? | 19.9% | -2.4%
COc1ccc(CN2CCNC(=O)C2CC(=O)O)c(OC)c1 (centres undefined) | 3.6% | 11.0% | 14.1µM* | 41.0% | -3.5%

Screens from PubChem BioAssay.
